Data on 7 compounds can be found in PubChem BioAssay (Tox21).

The nature of assay [1]: Nuclear factor erythroid 2-related factor 2/antioxidant responsive element (Nrf2/ARE) small molecule agonists: qHTS cell viability counter screen in human keratinocytes (AID 1919968; active = well fitted curve in the direction sought with a large enough effect in the repeat runs; an effect the other way counts as inactive or inconclusive; also: nearly all actives have a fitted effect of over 55% in size; also: potency is read from the fitted curve at half-maximal effect). An outline of the steps: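 Parallel cytotoxicity read: KeratinoSens HaCaT cells, compound treatment 23 h, viability by CellTiter-Fluor fluorescence 1 h post-reagent.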
For orientation: Quantitative high-throughput screening tests each substance at several concentrations.

A short description of assay [2]: Nuclear factor erythroid 2-related factor 2/antioxidant responsive element (Nrf2/ARE) small molecule agonists: luciferase reporter gene qHTS assay in human keratinocytes (AID 1919969). Also: nearly all actives have a fitted effect of over 35% in size. Also: potency is read from the fitted curve at half-maximal effect. For orientation: Reporter assays use an easily measured gene product as a stand-in for the process of interest.
Assay [3] has as its target Gonadotropin-releasing hormone receptor (Homo sapiens) (UniProt P30968). Nature of the assay: Human gonadotropin-releasing hormone receptor (GnRHR) small molecule agonists, calcium flux assay in GnRHR-HEK293 cells (AID 1920063). Also: nearly all actives have a fitted effect of over 35% in size. The gist of the method:
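Calcium flux, agonist mode, human GnRHR stably integrated in HEK293; dye 1 h at 37 C before compound; Ex/Em=480/540 kinetic read, 3 min; 15 concentrations, triplicate.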
(In general: Calcium assays in cells follow changes in intracellular calcium, usually with a dye or a luminescent sensor.)

In assay [4] the target is KiSS-1 receptor (Homo sapiens) (UniProt Q969F8). In words: Human kisspeptin (KISS1R) small molecule agonists, calcium flux assay in KISS1R-HEK293 cells (AID 1920064; active = well fitted curve in the direction sought with a large enough effect in the repeat runs; an effect the other way counts as inactive or inconclusive). The gist of the method: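 Triplicate 15-concentration series were applied to dye-loaded human KISS1R HEK293 cells, and agonist-evoked calcium fluorescence was captured for 3 min.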
Sequence of KiSS-1 receptor (Homo sapiens) (Q969F8 whole entry, looked up): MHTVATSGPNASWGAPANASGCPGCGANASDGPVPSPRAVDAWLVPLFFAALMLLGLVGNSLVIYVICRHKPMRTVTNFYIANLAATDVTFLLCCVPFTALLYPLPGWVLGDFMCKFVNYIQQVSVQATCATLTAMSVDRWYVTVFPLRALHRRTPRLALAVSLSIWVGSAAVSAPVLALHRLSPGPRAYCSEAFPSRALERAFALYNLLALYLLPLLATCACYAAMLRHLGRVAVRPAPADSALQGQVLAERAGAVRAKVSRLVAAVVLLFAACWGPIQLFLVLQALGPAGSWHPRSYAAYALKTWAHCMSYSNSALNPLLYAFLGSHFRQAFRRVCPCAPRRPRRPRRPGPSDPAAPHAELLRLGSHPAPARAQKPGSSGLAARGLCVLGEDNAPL
The nature of assay [5]: G protein-coupled receptor (GPCR) small molecule agonists, calcium flux assay: HEK293 wild type cell line counter screen (AID 1920065). The gist of the method: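 Non-specific calcium responders were flagged by adding DMSO-dissolved compounds to dye-loaded cells and reading 480/540 nm fluorescence each second for 3 min; ATP served as positive control.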
Assay [6] in a line: p53 small molecule agonists, cell-based qHTS assay with rat liver microsomes: qHTS cell viability counter screen (AID 1963580). Also: nearly all actives have a fitted effect of over 45% in size. An outline of the steps:
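Luminescent ATP readout (CellTiter-Glo, 30 min at room temperature) reports viability of p53RE-bla HCT-116 cells after 16 h at 37 C with test compounds under metabolic activation by rat liver microsomes and NADPH at 0.5 mg/mL final each.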

Assay [7] is described as follows: p53 small molecule agonists, cell-based qHTS assay: qHTS cell viability counter screen (AID 1963581). Also: nearly all actives have a fitted effect of over 45% in size. The gist of the method: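 Multiplexed with the reporter read, a CellTiter-Glo step (30 min, room temperature) gauges ATP-based viability of HCT-116 p53RE-bla cells after 16 h compound incubation at 37 C.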
Assay [8] concerns the target 5-hydroxytryptamine receptor 2A (Homo sapiens) (UniProt P28223). In words: 5-hydroxytryptamine receptor 2A (HTR2A) small molecule antagonists, cell-based qHTS assay (AID 1963586). Also: nearly all actives have a fitted effect of over 45% in size. The gist of the method:
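CHO cells stably expressing human HTR2A were plated for 18 h at 37 C, then loaded with calcium dye for 1 h. Compounds were preincubated 5 min at room temperature before DOI (4 nM solution) was added. Kinetic fluorescence was read for 3 min.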

Assay [9] shares this target. Nature of the assay: 5-hydroxytryptamine receptor 2A (HTR2A) small molecule agonists, cell-based qHTS assay (AID 1963587). Also: nearly all actives have a fitted effect of over 30% in size. An outline of the steps:
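HTR2A-CHO cells, plated 18 h at 37 C/5% CO2, dye-loaded 1 h at 37 C; compounds in DMSO added by pin tool (agonist mode). Intracellular calcium flux read as kinetic fluorescence on FDSS over 2 min at 1 s intervals.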

Assay [10] has as its target Muscarinic acetylcholine receptor M1 (Homo sapiens) (UniProt P11229). Nature of the assay: Cholinergic receptor muscarinic 1 (CHRM1) small molecule antagonists, cell-based qHTS assay (AID 1963588). Also: nearly all actives have a fitted effect of over 40% in size. An outline of the steps:
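Compounds were tested at 15 concentrations in three independent runs. Dye-loaded CHRM1-CHO cells were exposed 5 min at room temperature before stimulation by acetylcholine added at 50nM. Intracellular calcium was read kinetically on FDSS for 3 min.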

Assay [11] shares this target. In words: Cholinergic receptor muscarinic 1 (CHRM1) small molecule agonists, cell-based qHTS assay (AID 1963589). Also: nearly all actives have a fitted effect of over 35% in size. The gist of the method: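 qHTS, 15-point titration, 3 independent runs: compounds pin-transferred onto dye-loaded CHRM1-CHO cells (human M1), calcium fluorescence followed every second to detect agonism.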
Assay [12] is described as follows: cAMP Responsive Elements (CRE) small molecule antagonists, cell-based qHTS assay (AID 1963591; active = well fitted inhibition curve with a large enough effect in the signal ratio in the repeat runs, not every such curve was filed as active; the % refers to the signal ratio). An outline of the steps:
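Fluorescence intensity from cleaved LiveBLAzer B/G substrate (2 h, room temperature) quantified CRE-bla activity in HEK 293T cells exposed 3 h to compound with 0.25 uM final NKH477.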

The target of assay [13] is Beta-2 adrenergic receptor (Homo sapiens) (UniProt P07550). In words: Adrenergic beta2 receptor (ADRB2) small molecule antagonists, cell-based qHTS assay (AID 1963592). Also: series mostly up to about 92 µM; nearly all actives have a fitted effect of over 50% in size. An outline of the steps: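 Assay format: CHO-ADRB2 cells, 18-20hr seeding at 37C/5% CO2, then compound plus 1nM isoproterenol agonist mix for 0.5hr RT. Homogeneous time-resolved fluorescence cAMP detection after 1hr, expressed as 665/615 nm ratio.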
Sequence of Beta-2 adrenergic receptor (Homo sapiens) (P07550 whole entry, looked up): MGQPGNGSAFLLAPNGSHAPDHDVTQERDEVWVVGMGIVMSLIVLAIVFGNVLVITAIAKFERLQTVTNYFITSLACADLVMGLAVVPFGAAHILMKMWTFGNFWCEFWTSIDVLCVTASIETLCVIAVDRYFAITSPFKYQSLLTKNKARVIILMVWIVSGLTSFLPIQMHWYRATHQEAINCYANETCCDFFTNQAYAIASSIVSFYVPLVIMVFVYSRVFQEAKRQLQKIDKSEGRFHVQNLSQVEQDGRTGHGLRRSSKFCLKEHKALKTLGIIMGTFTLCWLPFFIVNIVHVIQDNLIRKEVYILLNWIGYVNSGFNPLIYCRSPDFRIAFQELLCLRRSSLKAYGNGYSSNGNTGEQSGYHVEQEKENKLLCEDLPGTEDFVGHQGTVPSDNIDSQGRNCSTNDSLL

For assay [14], the target named is D(2) dopamine receptor (Homo sapiens) (UniProt P14416). In words: Dopamine D2 receptor (DRD2) small molecule agonists, cell-based qHTS assay (AID 1963594). Also: nearly all actives have a fitted effect of over 35% in size. An outline of the steps: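 HEK293 cells stably expressing DRD2 were cultured 24 h at 37 C, then given Ro20-1724 (0.1 mM final) and compounds for 10 min at room temperature. NKH477 (200nM) was then added for 30 min. cAMP was read by HTRF.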
Sequence of D(2) dopamine receptor (Homo sapiens) (P14416 whole entry, looked up): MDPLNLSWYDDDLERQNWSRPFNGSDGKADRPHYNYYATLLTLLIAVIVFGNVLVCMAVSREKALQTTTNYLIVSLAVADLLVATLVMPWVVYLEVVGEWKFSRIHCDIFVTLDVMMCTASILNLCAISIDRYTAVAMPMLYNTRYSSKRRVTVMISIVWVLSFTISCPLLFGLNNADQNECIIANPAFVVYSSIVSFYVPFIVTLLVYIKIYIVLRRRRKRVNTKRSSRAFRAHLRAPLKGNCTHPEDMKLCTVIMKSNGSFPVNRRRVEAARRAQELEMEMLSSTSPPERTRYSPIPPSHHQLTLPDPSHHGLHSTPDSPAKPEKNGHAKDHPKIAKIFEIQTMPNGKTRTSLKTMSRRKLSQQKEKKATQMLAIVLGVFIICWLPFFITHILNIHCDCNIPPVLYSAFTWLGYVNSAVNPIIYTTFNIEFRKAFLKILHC

Assay [15] has the same target. In words: Dopamine D2 receptor (DRD2) small molecule antagonists, cell-based qHTS assay (AID 1963595; active = well fitted inhibition curve with a large enough effect in the signal ratio in the repeat runs, with a control signal flat; the % refers to the signal ratio). An outline of the steps:
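Antagonism was scored as restored cAMP in HEK293-DRD2 cells. These cells were stimulated with 200 nM NKH477 and 12 nM quinpirole for 30 min at room temperature, in the presence of 0.1 mM Ro20-1724.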

Assay [16] is described as follows: cAMP Responsive Elements (CRE) small molecule agonists, cell-based qHTS assay (AID 1963590). The gist of the method:
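Quantitative HTS for CRE agonists: HEK 293T CRE-bla cells, overnight plating, 3 h compound incubation at 37 C/5% CO2, then 2 h room-temperature LiveBLAzer B/G FRET substrate loading.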

In assay [17] the target is Beta-2 adrenergic receptor (Homo sapiens) (UniProt P07550). Nature of the assay: Adrenergic beta2 receptor (ADRB2) small molecule agonists, cell-based qHTS assay (AID 1963593).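 Also: CHO cells stably overexpressing human ADRB2.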 The gist of the method:
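CHO cells stably over-expressing ADRB2 were plated overnight at 37C, then dosed with compounds plus a stimulation mix containing 100uM IBMX and 25uM Ro-20-1724 for 0.5hr at room temperature. cAMP was measured by HTRF competition, 1hr.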

The nature of assay [18]: p53 small molecule agonists, cell-based qHTS assay with human liver microsomes: qHTS cell viability counter screen (AID 1963579). Also: nearly all actives have a fitted effect of over 45% in size. An outline of the steps: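 Cytotoxicity counter screen: p53RE-bla, 4,000 cells/well; 5 h settle, 37 C/5% CO2; cpd + HLM 0.5 mg/mL + NADPH 0.5 mg/mL (final); 16 h, 37 C; CellTiter-Glo, 30 min RT, luminescence.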

Values joined by “and” are separate entries in the source; they are usually repeats but may differ in a detail not shown here. Identical values can stand only once. Inconclusive results are not listed. A structure can be active in one record and inactive in another. Active and inactive are the calls of the source. Unless noted, calls follow the shape of the full dose curve.

Sequence of Muscarinic acetylcholine receptor M1 (Homo sapiens) (P11229 whole entry, looked up): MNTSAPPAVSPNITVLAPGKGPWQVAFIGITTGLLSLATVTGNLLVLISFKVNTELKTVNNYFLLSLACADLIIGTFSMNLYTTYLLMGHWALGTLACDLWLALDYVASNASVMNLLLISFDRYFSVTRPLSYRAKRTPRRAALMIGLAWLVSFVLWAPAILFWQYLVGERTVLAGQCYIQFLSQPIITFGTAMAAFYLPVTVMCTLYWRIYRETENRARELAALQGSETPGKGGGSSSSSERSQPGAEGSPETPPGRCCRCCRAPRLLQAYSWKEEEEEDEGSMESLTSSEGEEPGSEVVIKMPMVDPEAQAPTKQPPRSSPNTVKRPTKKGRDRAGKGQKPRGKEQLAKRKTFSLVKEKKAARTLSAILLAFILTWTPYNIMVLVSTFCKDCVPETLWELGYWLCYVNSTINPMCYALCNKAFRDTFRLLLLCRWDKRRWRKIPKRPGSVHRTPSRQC
Sequence of 5-hydroxytryptamine receptor 2A (Homo sapiens) (P28223 whole entry, looked up): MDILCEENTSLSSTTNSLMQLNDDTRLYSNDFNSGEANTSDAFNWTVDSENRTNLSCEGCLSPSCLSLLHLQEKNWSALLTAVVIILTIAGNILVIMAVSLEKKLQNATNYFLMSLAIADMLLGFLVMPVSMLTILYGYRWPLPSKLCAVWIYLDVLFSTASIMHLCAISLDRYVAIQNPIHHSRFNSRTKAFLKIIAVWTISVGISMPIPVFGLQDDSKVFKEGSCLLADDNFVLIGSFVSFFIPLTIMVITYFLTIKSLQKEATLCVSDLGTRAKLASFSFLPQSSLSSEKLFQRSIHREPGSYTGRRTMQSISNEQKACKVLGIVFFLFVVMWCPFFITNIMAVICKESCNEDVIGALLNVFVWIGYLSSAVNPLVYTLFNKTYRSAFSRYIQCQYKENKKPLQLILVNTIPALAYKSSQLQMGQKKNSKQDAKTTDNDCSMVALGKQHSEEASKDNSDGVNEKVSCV
Sequence of Gonadotropin-releasing hormone receptor (Homo sapiens) (P30968 whole entry, looked up): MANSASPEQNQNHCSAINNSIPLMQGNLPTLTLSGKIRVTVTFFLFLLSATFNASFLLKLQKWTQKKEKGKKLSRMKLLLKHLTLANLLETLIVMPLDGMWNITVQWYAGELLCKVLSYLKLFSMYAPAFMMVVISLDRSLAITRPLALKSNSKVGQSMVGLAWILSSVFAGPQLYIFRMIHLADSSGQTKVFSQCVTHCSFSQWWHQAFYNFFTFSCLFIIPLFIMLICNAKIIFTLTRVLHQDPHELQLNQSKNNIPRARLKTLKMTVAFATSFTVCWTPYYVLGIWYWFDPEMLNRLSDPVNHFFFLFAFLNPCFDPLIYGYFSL

For `Nc1nc(N)nc(-c2ccccc2)n1`, the Potency result in assay [1], in assay [2], in assay [3], in assay [4], in [5] and in assay [6] was “inactive” each time. The Potency result in assay [7], in assay [8], in assay [9], in [10], in assay [11] and in assay [12] was “inactive” throughout. Moreover, the Potency entry in assay [13], in [14] and in assay [15] was “inactive” in each case.

`C=CC(=O)NCOCCCC`: the Potency result in assay [1], in assay [2], in [3], in assay [4], in assay [5] and in assay [6] was “inactive” throughout. Also, the Potency result in assay [7], in assay [8], in [9], in [10], in assay [11] and in assay [16] was “inactive” each time. For the same compound, the Potency entry in [12], in assay [13], in assay [17], in assay [14] and in assay [15] was “inactive” each time.

With `O=c1[nH]cnc2[nH]ncc12`, the Potency result in assay [1], in assay [2], in assay [3], in [4], in [5] and in assay [18] was “inactive” each time. In addition, the Potency entry in [6], in assay [7], in [16], in assay [12], in assay [13] and in assay [14] was “inactive” throughout. Moreover, the Potency result in [15] was “inactive”.

Consider `CCC(=O)O[C@H]1[C@H](O[C@@H]2[C@@H](C)[C@H](O[C@H]3C[C@@](C)(OC)[C@@H](O)[C@H](C)O3)[C@@H](C)C(=O)O[C@H](CC)[C@@](C)(O)[C@H](O)[C@@H](C)C(=O)[C@H](C)C[C@@]2(C)O)O[C@H](C)C[C@@H]1N(C)C`, for which the Potency entry in assay [1], in assay [2], in assay [3], in assay [4], in assay [5] and in assay [18] was “inactive” in each case. Moreover, the Potency result in [6], in [7], in [16], in assay [12], in assay [13] and in [17] was “inactive” each time. Also, the Potency entry in assay [15] is “inactive”.

`OC[C@H]1O[C@@H]2O[C@H]3[C@H](O)[C@@H](O)[C@@H](O[C@H]4[C@H](O)[C@@H](O)[C@@H](O[C@H]5[C@H](O)[C@@H](O)[C@@H](O[C@H]6[C@H](O)[C@@H](O)[C@@H](O[C@H]7[C@H](O)[C@@H](O)[C@@H](O[C@H]8[C@H](O)[C@@H](O)[C@@H](O[C@H]1[C@H](O)[C@H]2O)O[C@@H]8CO)O[C@@H]7CO)O[C@@H]6CO)O[C@@H]5CO)O[C@@H]4CO)O[C@@H]3CO`: the Potency result in assay [1], in [2], in [3], in assay [4], in assay [5] and in assay [18] was “inactive” each time. Moreover, the Potency entry in assay [6], in assay [7], in [16], in assay [12], in assay [13] and in assay [17] was “inactive” each time. Also, the Potency entry in assay [14] and in assay [15] was “inactive” each time.

For `O=c1cc(-c2ccccc2)oc2ccccc12`, the Potency entry in assay [1] was “inactive and 13.6 µM (active)”; in assay [2] it was 4.86 µM (active) and 2.16 µM (active). Further, the Potency entry in [3], in assay [4], in assay [5], in assay [18], in assay [7] and in assay [8] was “inactive” in each case. In addition, the Potency entry in assay [9], in assay [10], in [11], in [12], in assay [14] and in assay [15] was “inactive” throughout.

`OC1CCCC1`: the Potency entry in assay [1], in assay [2], in [3], in assay [4], in [5] and in [18] was “inactive” throughout. For the same compound, the Potency entry in assay [6], in assay [8], in assay [9], in [10], in assay [11] and in assay [16] was “inactive” in each case. In addition, the Potency entry in [12], in [13], in [17], in assay [14] and in assay [15] was “inactive” each time.
